Data on 40 molecules can be found in PubChem BioAssay (NCI).

This is part of a sample that, as a whole, favours compounds with a hit. Of some 83,000 tested, about 20% had one in any assay.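 Method: cells in 96-well plates; compound added at one concentration; 48 h incubation; percent growth measured; values under 10 scored active.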 Active and inactive are the calls of the source.

The test system of the assay is CCRF-CEM leukemia. Kind of assay: NCI-60 one-dose screen, 48 h (100 = growth as untreated, 0 = no growth, -100 = all killed). The conditions noted are these: 10 µM. How it is done: Growth inhibition of the CCRF-CEM human tumor cell line is measured as a screen for anti-cancer activity. Cells are grown in 96 well plates and exposed to the test compound for 48 hours. Compounds are tested at a single concentration, which is 10^-5 M for most compounds. The reported endpoint is percent growth (GI% or GIPRCNT), where numbers from 0 - 100% represent growth inhibition, and numbers from -100% - 0 represent cell death. For example, a value of 40 represents 60% growth inhibition. A value of 0 means no net growth occurred over the course of the experiment. A value of -40 indicates 40% of cells at the beginning of the experiment died by the end of the experiment. A value of -100 means all cells are dead at the end of the experiment.
NCI-60 Human Tumor Cell Lines Screen was performed using the standard one-dose NCI protocol, which is described in more detail at https://dtp.cancer.gov/discovery_development/nci-60/default.htm.
Compounds with GIPRCNT values below 10 were considered active. Activity score was based on GIPRCNT using the following formula: […]
Score is 0 for GIPRCNT values of 100 or above, 50 for GIPRCNT values of 0, and 100 for GIPRCNT values of -100.
Consider `O=C1OCC2=C1C(c1cccc(Cl)c1)c1cc3c(cc1N2CCO)OCCO3` (stereo not given), for which the growth was 6.58% (active).

Take `CCOCC(=O)C(C#N)c1ccc(Cl)c(Cl)c1` (stereo not given): the growth is 86.8% (inactive).

Consider `O=[P@@]1(c2ccccc2)O[C@H](COCc2ccccc2)[C@@H](OCc2ccccc2)[C@H](OCc2ccccc2)[C@H]1O`, for which the growth is 92.3% (inactive).

Turning to `Cc1cc2ccccc2nc1-c1ccccc1F`, the growth is 96.9% (inactive).

For the molecule `Clc1ccc(Nc2ccnc(NCCCNc3ccnc4cc(Cl)ccc34)n2)cc1`, the growth was -19.9% (active).

Regarding `CC(C)=NNc1ncnc2c1ncn2C1OC(CO)C(O)C1O` (stereo not given), the growth was 35.9% (inactive).

As to `CC(=O)CSC(C)=O`, the growth is 94.8% (inactive).

With `CCCC#CCN(CC)CC`, the growth was 95% (inactive).

Turning to `CC1(C)OC2=C(CC1Br)C(=O)C(=O)c1ccccc12` (stereo not given), the growth is -23.1% (active).

As for `O=C(O)c1ccc(Cl)cc1Nc1ccc(F)cc1`, the growth is 31.4% (inactive).

Consider `CCN1CCC(CCOC)(CN2c3ccccc3Sc3ccc(Cl)cc32)C1` (stereo not given), for which the growth is 30.5% (inactive).

`N#CSCC1CC(O)(c2ccccc2)CC(c2ccc(Cl)cc2)O1` (stereo not given): the growth is 15% (inactive).

Turning to `CN(C)N=Nc1nn(C(=O)Nc2ccc(Cc3ccccc3)cc2)c2ccccc12`, the growth is 64.8% (inactive).

In the case of `S=c1[nH]ccn1-c1c(Cl)cccc1Cl`, the growth is 76.7% (inactive).

As for `O=C(Nc1cccc(Cl)c1)Nc1nccs1`, the growth was 83.2% (inactive).

Turning to `N#CC1=C(Nc2ccccc2Cl)SC(c2ccccc2O)NC1=O` (stereo not given), the growth was 99.9% (inactive).

As to `O=C1/C(=C/c2ccc(Cl)cc2)SC(=Nc2ccc(Cl)cc2)N1Cc1nc2ccccc2[nH]1`, the growth was 62.6% (inactive).

Consider `N=C(N)c1ccc(-c2ccc(-c3cccs3)s2)cc1`, for which the growth is -36.1% (active).

In the case of `O=C(CSSCC(=O)c1ccc(Cl)cc1)c1ccc(Cl)cc1`, the growth was 15.3% (inactive).

Regarding `COc1ccc(/C=C2/CN(CCC#N)C/C(=C\c3ccc(OC)cc3)C2=O)cc1`, the growth was 0.103% (active).

On to `CC(C)(C)c1ccc(N2CSC(=S)N(c3ccc(C(C)(C)C)cc3)C2)cc1`, for which the growth was 88.5% (inactive).

`Cc1ncc(-c2ccoc2)c(NC2CCCCCC2)n1`: the growth was 107% (inactive).

Take `O=C(C[n+]1ccccc1)c1ccc2ccccc2c1`: the growth was 95.9% (inactive).

For the molecule `CCOC(=O)C1(CC(C)C)CCOC1=O` (stereo not given), the growth was 92.2% (inactive).

With `Cc1ccc(Nc2cc(C)nc(NCCCNc3ccnc4cc(Cl)ccc34)n2)cc1`, the growth is -27.8% (active).

`CC/C(=C(/c1ccc(OCCN(C)C)cc1)c1ccc(OC(=O)CCCCC(=O)c2c(C)[nH]c(/C=C3\N=C(c4ccc[nH]4)C=C3OC)c2C)cc1)c1ccccc1`: the growth was 9.97% (active).

With `Nc1ccc2c(c1)Cc1cc(N)c(Br)cc1-2`, the growth was 82.1% (inactive).

As for `COc1cc(-c2nc(-c3nnc(-c4ccc(F)c(Cl)c4)o3)c3ccccn23)cc(OC)c1OC`, the growth is 68.6% (inactive).

In the case of `COc1ccc(S(=O)(=O)Nc2c(/C=C\c3cc(OC)c(OC)c(OC)c3)ccc(OC)c2O)cc1`, the growth is 13.5% (inactive).

On to `FC(F)(F)c1ccc2nc(-c3nc(-c4ccccc4)n4ccccc34)[nH]c2c1`, for which the growth was 52% (inactive).

`Nc1nccc(Nc2ccccc2)n1`: the growth was 89.8% (inactive).

Regarding `CCCCCCCNc1nc(C=O)ncc1-c1ccc(C(F)(F)F)cc1`, the growth is 83.9% (inactive).

For `Fc1ccc2nc(-c3nc(-c4ccccc4)n4ccccc34)[nH]c2c1`, the growth is 53.3% (inactive).

Regarding `O=C(Cc1csc2nc(-c3ccc(Cl)cc3)cn12)N/N=C/c1ccccc1O`, the growth is 20.2% (inactive).

As for `COc1cc(-c2cc(/C=C/C(=O)c3ccc(Cl)c(Cl)c3)[nH]n2)cc(OC)c1OC`, the growth was 3% (active).

For the molecule `C=C1c2c(C)nn(-c3ccc(OC)cc3)c2N(C)C23C[C@@H]1C1(C)c4c(C)nn(-c5ccc(OC)cc5)c4N(C)C(C)(C[C@H]12)C3` (stereo not given in full), the growth was 21.7% (inactive).

Take `CC[C@H](C)C(=O)O[C@H]1CCC=C2C=C[C@H](C)C(CCC3C[C@@H](O)CC(=O)O3)[C@H]21` (stereo not given in full): the growth is 82.3% (inactive).

Take `O=C(CNC(=O)OCc1ccccc1)NCC(=O)Oc1ccc([N+](=O)[O-])cc1`: the growth was 109% (inactive).

In the case of `COc1cc(-c2cc(C(=O)N3CCN(C(=O)c4ccccc4NCc4ccco4)CC3)nc3cc(-c4ccccc4)nn23)cc(OC)c1OC`, the growth is 19.3% (inactive).

Turning to `Cc1ccc(C(=O)N2C/C(=C/c3ccccc3)C(=O)/C(=C/c3ccccc3)C2)cc1`, the growth was 23.3% (inactive).
